# High-throughput results from PubChem.
# Rows were chosen to be rich in hits. Some 3.5% of all compounds tested hit in one or more screens of this group.
# BJeLR lethal: MLPCN primary cell-based screen for lethality selective to Ras in HRASV12 cells. BJeLR (HRASV12) viability, CellTiter-Glo ATP luminescence, 48 h. inhibition, % (test concentration not listed). 300,000 compounds, 0.17% hits. AID 1554, 2009; in the data active = inhibition above about 50%; inconclusive = no clear call, values can overlap the other calls
# Autofluor counter: compound fluorescence in toxin protease inhibitor counterscreen; 360,000 compounds, 3.1% hits; compound autofluorescence counterscreen, microsphere flow cytometry; hits give high values; AID 624483; fluorescence intensity (concentration not given with the values); in the data active = fluorescence intensity above about 16000; inconclusive = no clear call, values can overlap the other calls
# BoNT A protease: BoNT/A light chain protease inhibitors, primary screen, biochemical, flow cytometry, MLPCN library; Botulinum neurotoxin type A light chain protease (Clostridium botulinum A str. ATCC 3502); multiplex microsphere protease substrate cleavage; inhibition, % at 10 µM; 360,000 compounds, 0.17% hits; AID 588499, 2011; also: plate controls were buffer without enzyme for full effect and enzyme alone for no effect
# BoNT F protease: BoNT/F light chain protease inhibitors, primary screen, biochemical, flow cytometry, MLPCN library; Botulinum neurotoxin type F light chain protease (Clostridium botulinum); Multiplex microsphere protease cleavage assay; inhibition, % at 10 µM; 360,000 compounds, 0.22% hits; in the data active = inhibition above about 35%, passing the limit was not always enough; inconclusive = no clear call, values can overlap the other calls; also: plate controls were buffer without enzyme for full effect and enzyme alone for no effect
# Anthrax LF prot: Bacillus anthracis LF protease inhibitors, primary screen, biochemical, multiplex microsphere, MLPCN library | Lethal factor (Bacillus anthracis), P15917 | multiplex microsphere protease cleavage assay | inhibition, % at 10 µM | 360,000 compounds, 0.12% hits | AID 588501, 2011; also: plate controls were buffer without enzyme for full effect and enzyme alone for no effect
# Active calls of the source: *; u = inconclusive; x = no result given. Rule as the data show it, unless noted: active = inhibition above about 30%; inconclusive = no clear call, values can overlap the other calls; inactive = below that.
SMILES,BJeLR lethal,Autofluor counter,BoNT A protease,BoNT F protease,Anthrax LF prot
C[C@@H]1CN([C@@H](C)CO)C(=O)CCCn2nncc2CO[C@H]1CN(C)C(=O)C1CC1,x,3803,0,8,-1
COc1ccc(-c2cc(C(=O)Nc3c(C)nn(Cc4ccccc4Cl)c3C)no2)cc1OC,x,22371*,u,-6,0
Cc1cccc(NC(=O)Cn2c(=O)n3nc(CCn4nc(C)cc4C)nc3c3ccccc32)c1,-1,21276*,6,4,-2
COc1ccc(CCNC(=O)CC2Nc3ccccc3NC2=O)cc1OC (configuration not stated),-1,24834*,-4,-6,-3
CCOc1ccc(Oc2ccc(NS(=O)(=O)c3ccc(CCC(=O)O)cc3)cc2)cc1,x,2892,0,-1,-4
O=C(O)c1cn[nH]c1-c1cccc([N+](=O)[O-])c1,5,4445,0,-4,-4
Cc1ccc(OC(=O)c2cccnc2)cc1,6,3059,-1,0,-5
Cc1cc(C(=O)Nc2ccccc2)c2ccccc2n1,4,3543,-1,9,22
CCCOP(=O)(c1ccc(N(C)C)cc1)C(O)c1cccnc1 (configuration not stated),4,19815*,-1,-4,-1
O=C(CC12CC3CC(CC(C3)C1)C2)NCc1ccncc1,5,16408*,-1,-3,-4
COc1ccccc1/C=C/CN1CCOCC1,4,22191*,1,-2,-4
Cc1ccccc1-c1ccc(C(=O)NCc2ccccc2)o1,0,3818,0,2,-12
COc1ccc(N(CC(=O)Nc2ccc(S(=O)(=O)N3CCCC3)cc2)S(C)(=O)=O)cc1OC,-6,5722,0,4,-8
COc1ccc(Cc2c(-c3cccc(Br)c3)nc3cc(C)c(Br)c(C)n23)c(C)c1,x,4530,1,5,0
CCOC(=O)c1ccc(NC2c3ncccc3C(=O)N2Cc2ccc(F)cc2)cc1 (configuration not stated),x,24047*,-1,-2,-3
CCOc1ccc(C(=O)NC(=S)Nc2ccc(N3CCC(C)CC3)cc2)cc1[N+](=O)[O-],3,14746,-7,39*,-11
O=[N+]([O-])c1ccc(/C=C/C2=NN(c3ccccc3)C(c3ccco3)C2)cc1 (configuration not stated),x,34435*,57*,66*,40*
CC1(Cc2ccc(F)c(Cl)c2)C(=O)Nc2c(Cl)cccc21 (configuration not stated),x,2795,0,-2,-6
COc1ccc(S(=O)(=O)NCc2ccncc2)cc1OC,15,23943*,-2,-2,0
O=C(O)CSc1ncccc1C(=O)O,10,2554,0,-3,-4
COC(=O)C1=C(C)N(Cc2ccc(OC)c(OC)c2)C(=O)C1,10,2868,0,8,1
O=C(O)c1cc(C(=O)O)c(-c2ccccc2)c(C(=O)O)c1,5,22323*,-1,-1,-4
CC(C)CCN(Cc1ccco1)S(=O)(=O)c1csc(C(N)=O)c1,12,5345,-1,4,-2
CCOC(=O)C1=NNC2(CC(=O)N(c3cc(C)cc(C)c3)C2=O)C1 (configuration not stated),9,4514,-1,-11,-8
CS(=O)(=O)N(CC(=O)NCCSc1ccccn1)c1ccc(F)cc1,-13,3340,0,-3,-4
SMILES,BJeLR lethal,Autofluor counter,BoNT A protease,BoNT F protease,Anthrax LF prot
CCOc1ccc(C2SCC(=O)Nc3c2c(=O)[nH]n3C2CCCCCC2)cc1 (configuration not stated),4,24510*,u,-8,-6
O=c1[nH]cnc2c1ncn2C1OC(CO)CC1F (configuration not stated),x,5960,0,-4,-3
CCc1ccc(NC(=O)c2cccnc2)cc1,10,21122*,u,-5,-2
CC(=O)N1C(=O)C(=C2C=C(C)OC(C)=C2)c2ccccc21,-9,23162*,0,4,-1
CC1CC(=O)c2cnc(N)nc2C1 (configuration not stated),-1,22837*,-2,-4,-11
CC(=O)N1CCN(Cc2cc(=O)oc3cc(C)cc(C)c23)CC1,x,4475,-1,3,-10
CC(C)CCNC(=O)CSc1nc2ccccc2c(=O)[nH]1,5,17172*,-3,-6,-4
Cc1ccc(S(=O)(=O)N2CCCCC2C(=O)O)s1 (configuration not stated),-1,2010,-1,-5,1
O=C1CCCN1CN(C(=O)c1ccc2c(c1)OCO2)c1ccc(F)cc1,10,21432*,u,-7,-3
CN(Cc1ccccc1)S(=O)(=O)c1cccc2cccnc12,-9,24517*,-3,-3,-2
CC(=O)Nc1ccc(NC(=O)c2cc(-n3cnnc3)ccc2Cl)cc1,5,3896,0,-2,1
O=C(NCc1ccco1)c1ccccc1-c1ccccc1,-5,22200*,1,3,-4
COC(=O)c1ccc(OCC(=O)c2ccc(O)cc2O)cc1,-1,24431*,-3,-5,-1
O=C(NCc1cccs1)c1ccc(-c2ccc(F)c(F)c2)c2ccoc12,x,3044,0,-8,-4
COc1ccc(/C=C/C(=O)N2CCC(c3ccccc3)C2)cc1 (configuration not stated),9,2023,-1,-2,1
O=C(CSc1ncccc1-c1nc2ccccc2[nH]1)NCc1ccco1,8,10742,3,-10,2
CC(=O)c1cccc(NC(=O)c2cc(-c3ccc(F)cc3)on2)c1,1,19126*,6,6,-1
S=C1NCN(Cc2cccnc2)CN1,3,3668,1,35*,u
O=C(Cn1ncc2c([nH]c3ccccc32)c1=O)NCCCN1CCN(c2ccccc2)CC1,9,5798,0,-2,-2
COC(=O)C1=NN(c2ccc(C)cc2)C2(S1)SC(C(C)=O)=C(C)N2c1ccccc1 (configuration not stated),-5,23648*,-3,-7,-5
O=C(CS(=O)c1ccc(F)cc1)N1CCOCC1 (configuration not stated),2,3962,-1,-14,-13
NC(=O)CSc1nnc(Cn2c(=O)sc3ccccc32)n1-c1cccc(Cl)c1,-8,16396*,0,1,-2
Cc1ccc(-n2c(C3CC3c3ccc(Cl)cc3)n[nH]c2=S)cc1 (configuration not stated),5,23745*,-4,-6,1
COc1ccc(C2=NOC(C(=O)NCCCN3CCOCC3)C2)cc1 (configuration not stated),13,11591,-1,-10,-6
Cc1c(C(=O)NC(C)CN2CCCCC2)oc2ccccc12 (configuration not stated),-3,17372*,1,-4,5
O=C(/C=C/c1c(Cl)cccc1Cl)Nc1ccncc1,6,20186*,0,0,0
